Only some compounds are listed: those with a hit (about 2.3% of all), similar ones and a draw of the others.
CHT block: inhibitors of human choline transporter CHT; 0.86% of 310,000 active; High affinity choline transporter 1 (Homo sapiens), Q9GZV3; B-score at 10 µM; CHT-expressing cells, membrane potential dye, choline response; hits give low values;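 active = B-score over 3 SD under the library average, and starting fluorescence ratio not unusually high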;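 note: choline stimulus applied at its EC90 after an EC20 pre-addition; B-score computed on integrated fluorescence ratio after choline addition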
TMEM16A inh: TMEM16A chloride channel inhibitors, primary screen, cell-based, HTS; HEK293 TMEM16A/YFP iodide influx fluorescence, ionomycin; normalized B-score (activity score, 25-100; higher = stronger inhibition) at 10 µM; 1.2% of 310,000 active;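 active = ratio plate-corrected score three or more library SD toward inhibition, starting fluorescence score within five deviations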;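 note: score derived from kinetic fluorescence span divided by baseline fluorescence per well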
Target sequence (Q8BHY3 whole entry, looked up): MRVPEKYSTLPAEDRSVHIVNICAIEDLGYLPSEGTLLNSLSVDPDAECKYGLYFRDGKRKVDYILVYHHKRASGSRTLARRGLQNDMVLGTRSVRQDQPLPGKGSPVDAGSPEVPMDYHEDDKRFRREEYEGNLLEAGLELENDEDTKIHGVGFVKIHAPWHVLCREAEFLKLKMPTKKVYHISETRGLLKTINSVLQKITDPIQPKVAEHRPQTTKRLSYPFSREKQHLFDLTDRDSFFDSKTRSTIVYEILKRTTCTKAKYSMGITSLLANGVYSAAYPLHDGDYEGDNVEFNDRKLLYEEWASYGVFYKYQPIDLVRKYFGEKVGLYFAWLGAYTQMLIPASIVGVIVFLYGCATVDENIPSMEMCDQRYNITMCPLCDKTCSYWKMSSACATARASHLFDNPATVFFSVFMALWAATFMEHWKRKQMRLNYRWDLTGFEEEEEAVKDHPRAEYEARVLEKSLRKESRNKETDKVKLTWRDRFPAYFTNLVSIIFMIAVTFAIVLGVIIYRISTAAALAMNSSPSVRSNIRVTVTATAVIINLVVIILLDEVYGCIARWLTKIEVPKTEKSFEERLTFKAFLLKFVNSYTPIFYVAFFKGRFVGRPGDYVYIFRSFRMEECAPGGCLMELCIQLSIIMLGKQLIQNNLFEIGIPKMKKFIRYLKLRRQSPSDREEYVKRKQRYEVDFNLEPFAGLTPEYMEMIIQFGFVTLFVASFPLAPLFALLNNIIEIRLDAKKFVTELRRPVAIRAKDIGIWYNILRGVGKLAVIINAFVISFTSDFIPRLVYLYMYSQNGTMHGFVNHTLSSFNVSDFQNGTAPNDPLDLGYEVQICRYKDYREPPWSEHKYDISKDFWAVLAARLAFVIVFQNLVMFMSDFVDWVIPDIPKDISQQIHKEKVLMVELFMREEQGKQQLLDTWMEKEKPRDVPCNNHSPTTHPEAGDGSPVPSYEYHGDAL
TMEM16A act: TMEM16A chloride channel activators or potentiators, primary screen, cell-based, HTS; Anoctamin-1 (Mus musculus), Q8BHY3; HEK293 TMEM16A/YFP-H148Q/I152L, iodide quench fluorescence; hits give low values; B-score at 10 µM; 0.3% of 340,000 active; AID 623877, 2012;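 active = fluorescence-ratio B-score plate-corrected deviation score at least 3 library SD below zero, with starting fluorescence score within 5 deviations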;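 note: channel opened by trigger with iodide after compound preincubation; score built on the fluorescence ratio of max minus min over baseline; more negative score means more quench and so TMEM16A activation or potentiation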
CHT PAM: CHT positive allosteric modulators, primary screen, cell-based, membrane potential dye, choline EC20. 0.49% of 310,000 active. B-score at 10 µM. CHT-expressing cells; hits give high values; LV-AA mutant CHT in HEK293 cells. AID 488977, 2010;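 active = initial fluorescence not abnormally high and integrated response B-score, plate-corrected, over 3 SD above library mean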
CHT block conf: CHT inhibitors, confirmation, cell-based, membrane potential dye, duplicate; shares compounds with CHT block; CHT-expressing cells, choline membrane potential dye; LV-to-AA substituted CHT, HEK293 cells; CHT activity remaining % of control (hits give low values), % at 10 µM; 70% of 2,400 active; AID 493221, 2011;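 active = choline transporter activity left, mean of duplicates at 10 µM, below buffer-only control mean minus 3 SD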;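 note: depolarization triggered by choline at its EC90 following an EC20 pre-addition; 0% = hemicholinium-3 full block and 100% = buffer-only control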
HEK293 CHT ctr: membrane potential effects in parental HEK293, counter-screen for CHT inhibitor project, cell-based, membrane potential dye; shares compounds with CHT block; choline response; active = decrease or increase beyond buffer ±3SD; membrane potential ratio readout (active if shifted either direction beyond buffer ±3SD; no single direction) at 10 µM; 4% of 2,400 active;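 note: parental cells lack the transporter so any hit is non-specific; ratio is peak minus trough fluorescence over baseline after EC90 choline challenge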
CHT activ conf: CHT activators, confirmation, cell-based, membrane potential dye, duplicate; shares compounds with CHT PAM; CHT-expressing cells, membrane potential dye fluorescence (FDSS); % of choline EC20–EC90 response window; HEK293 expressing CHT LV-AA mutant; choline added at its EC20; 91% of 2,500 active; activation, % at 10 µM;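 active = primary screen active, with duplicate mean activation above negative control mean plus 3 SD, cut at about 11% in these data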
HEK293 MP dye: membrane potential response in parental HEK293 cells, counter-screen for CHT activator project, cell-based, membrane potential dye; 62% of 2,500 active; AID 623908, 2012; membrane potential dye fluorescence (FDSS); measured after EC20 choline addition; ratio readout change at 10 µM, hits read low; shares compounds with CHT PAM;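 active = duplicate-averaged ratio beyond 3 SD from buffer wells, up or down, though filed actives are nearly all decreases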
TMEM16A reconf: TMEM16A chloride channel inhibitors, confirmation, cell-based, re-confirmation; 39% of 2,300 active; inhibition, % at 10 µM; AID 652189, 2013; HEK293 TMEM16A/YFP-H148Q, iodide quench fluorescence; ionomycin added to raise cell calcium; shares compounds with TMEM16A inh;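 active = mean duplicate percent inhibition, scaled so buffer wells are 0 and the reference blocker 100, over three buffer SD above buffer mean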
HEK293 Ca mobil: calcium mobilization in TMEM16A/YFP HEK293 cells, confirmation, counter-screen for TMEM16A inhibitor project. Fluo4 calcium mobilization. calcium response (% of ionomycin), % at 10 µM. 2% of 2,300 active. shares compounds with TMEM16A inh;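 active = duplicate-averaged calcium signal over 20% of the ionomycin maximum, relative to buffer baseline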;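 note: each well's signal is peak minus trough fluorescence divided by its pre-addition baseline; 0% = buffer wells and 100% = ionomycin wells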
Parental YFP cnt: iodide YFP quench changes in parental YFP-HEK293, counter-screen for TMEM16A inhibitor project, cell-based; ionomycin; AID 652233, 2013; 2,300 tested, under 10 active; YFP ratio F(max-min)/F0 at 10 µM; shares compounds with TMEM16A inh;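 active = yellow fluorescent protein signal ratio exceeding the buffer control mean by over 5 SD of those controls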;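 note: ratio is mean of duplicate wells from kinetic YFP trace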
ClC-1 inh: ClC-1 chloride channel inhibition, selectivity assay for TMEM16A inhibitor project, cell-based, voltage-dependent ClC-1. shares compounds with TMEM16A inh. CHO ClC-1-YFP, iodide influx fluorescence quench; iodide control reads 0, buffer control 100. ratio percent, % at 10 µM. 2,300 tested, under 10 active;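 active = duplicate-mean ratio percent above the mean of iodide-only control wells, which defines zero, plus 5 of their SD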;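 note: higher percent means stronger block of ClC-1 iodide influx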
The depositor's hits bear a star; i = inactive; x = not tested or not shown.

SMILES	CHT block	TMEM16A inh	TMEM16A act	CHT PAM	CHT activ conf	HEK293 MP dye	others
Cc1nn(CC(C)C)c(Cl)c1C(=O)NC1CCCCC1	x	x	i	x	x	x
CN1C(=O)NC(=O)C(N=Nc2ccc(Cl)cc2)C1=O (stereo unspecified)	x	x	i	x	x	x
O=C(O)COc1ccc(Cl)cc1Cl	i	i	i	i	x	x
CCCc1nc2ccc(Br)cc2c(=O)n1-c1ccc([N+](=O)[O-])c(C(F)(F)F)c1	i	100*	i	i	2	i
Oc1c(Cl)c(Cl)c(Cl)c(Cl)c1Cl	i	100*	i	i	x	x	TMEM16A reconf=17%*;HEK293 Ca mobil=i;Parental YFP cnt=-0.75;ClC-1 inh=-20
Cc1ccc2occ(CN3CC4CC(C3)c3cccc(=O)n3C4)c(=O)c2c1 (stereo unspecified)	i	i	i	i	x	x
O=C(C[N+]12CCC(CC1)C(C(O)(c1ccccc1)c1ccccc1)C2)c1ccc(Br)cc1 (stereo unspecified)	i	i	i	i	30*	-22*
CCN(CC)c1ccc(N=Cc2c(O)n(-c3ccccc3)c(=O)[nH]c2=O)cc1	i	i	i	i	x	x	TMEM16A reconf=i;HEK293 Ca mobil=i;Parental YFP cnt=-0.93;ClC-1 inh=-13
COC(=O)C1=C(c2cc3ccccc3o2)C[C@@H]2CC[C@H]1N2C(=O)N1CCCCC1	i	i	i	i	x	x
CC[C@@H](O)C[C@H]1CCC[C@@]2(C[C@@H]3OC(=O)/C=C/[C@@](C)(O)[C@@H](O)[C@H](C)[C@@H](O)[C@H](OC4CCC(N(C)C)C(C)O4)[C@@H](O)[C@](C)(O)CCCCC/C=C/[C@@H]4CC(C)(C)O[C@@]4(O)C[C@H](O2)[C@H]3C)O1 (stereo partly specified)	x	x	i	x	x	x
Oc1cc(Cl)ccc1Oc1ccc(Cl)cc1Cl	-5*	100*	i	i	x	x	TMEM16A reconf=70%*;HEK293 Ca mobil=i;Parental YFP cnt=-0.96;ClC-1 inh=-19
Cc1ccc(N(C)C(=O)Oc2ccc(C(=O)c3ccc(Cl)cc3)cc2)cc1	i	25*	i	i	x	x	TMEM16A reconf=i;HEK293 Ca mobil=i;Parental YFP cnt=-1.1;ClC-1 inh=-4
CN1CCN(c2ccc([N+](=O)[O-])c(SCCO)c2)CC1	i	i	i	6.8*	37*	-65*
CCOc1ccc(-n2c(O)c(C=Nc3ccc(NC(C)=O)cc3)c(=O)[nH]c2=O)cc1	i	i	i	i	x	x
CCC(=NCCc1c[nH]c2ccccc12)c1c(O)n(C)c(=O)n(C)c1=O	-5.7*	100*	i	i	x	x	CHT block conf=i;HEK293 CHT ctr=i;TMEM16A reconf=19%*;HEK293 Ca mobil=i;Parental YFP cnt=-0.97;ClC-1 inh=-26
O=[N+]([O-])c1ccc2nc(N3CCNCC3)ccc2c1	i	i	x	11*	37*	-51*
CCOc1ccc(-n2c(O)c(C=Nc3ccc(N(CC)CC)cc3)c(=O)[nH]c2=O)cc1	i	i	i	i	x	x	TMEM16A reconf=28%*;HEK293 Ca mobil=i;Parental YFP cnt=-0.68;ClC-1 inh=-10
CC(=NNC(=S)N1CC2CCC(CC2)C1)c1nccs1	x	x	i	x	x	x
COC(=O)C1=C(c2ccc(OC(F)(F)F)cc2)C[C@@H]2CC[C@H]1N2C(=O)NCc1cc(C)oc1C(F)(F)F	x	x	i	x	x	x
O=c1[nH]c(=S)n(CCC2=CCCCC2)c(O)c1C=NC1CCN(Cc2ccccc2)CC1	i	100*	i	i	x	x	TMEM16A reconf=i;HEK293 Ca mobil=i;Parental YFP cnt=-1.2;ClC-1 inh=-16
Nc1c(C(=O)OC2CCCCC2)c2nc3ccccc3nc2n1CC1CCCO1 (stereo unspecified)	-8.6*	100*	i	i	x	x	CHT block conf=51%*;HEK293 CHT ctr=i;TMEM16A reconf=i;HEK293 Ca mobil=i;Parental YFP cnt=-1.1;ClC-1 inh=-4
Cc1cc(C)c2c(ccc3cccc[n+]32)c1	i	i	i	6.3*	72*	-55*
Cc1ccc2nc(N3CCC(C(=O)N4CCC5(CC4)OCCO5)CC3)sc2c1	i	i	i	i	x	x
Cc1cnc(-n2c(=S)[nH]c3ccccc3c2=O)s1	x	x	i	x	x	x
CC[n+]1c(/C=C/C=C/c2ccc(N(C)C)cc2)sc2ccccc21	i	25*	i	i	x	x	TMEM16A reconf=40%*;HEK293 Ca mobil=i;Parental YFP cnt=-0.93;ClC-1 inh=-1
SMILES	CHT block	TMEM16A inh	TMEM16A act	CHT PAM	CHT activ conf	HEK293 MP dye	others
Cc1ccc(-c2nc(N3CCOCC3)s[n+]2-c2ccccc2)cc1	i	i	i	6.7*	55*	i
C[C@]12C[C@@H](O)[C@H](O)CC1=CCC1C2CC[C@@]2(C)C1CC[C@@H]2O (stereo partly specified)	x	x	i	x	x	x
COc1ccc(CC2NCC(O)C2OC(C)=O)cc1 (stereo unspecified)	x	x	i	x	x	x
CC(C)C(=O)c1cn(Cc2ccccc2C#N)c2ccccc12	i	i	i	i	x	x
COc1ccc(CC(=O)C2C(=O)N(C)c3ccccc32)cc1OC (stereo unspecified)	x	x	i	x	x	x
Nc1c(C(=O)NCc2ccco2)c2nc3ccccc3nc2n1CCN1CCOCC1	i	i	i	6.4*	20*	-21*
Cc1[nH]nc2ccc(-c3cncc(OC[C@@H](N)Cc4c[nH]c5ccccc45)c3)cc12	x	x	i	x	x	x
c1ccc2c(CN3CCN(C4CCCCC4)CC3)c[nH]c2c1	i	i	i	i	x	x
